Unmarked numbers belong to inactive results. Active and inactive are the calls of the source. Unless noted, no stated cut-off is given here; in the data, active means inhibition above about 42%; inactive means the rest.

Broadly, the inhibition is the drop in the measured response relative to a control, in per cent.

Assay [1] is described as follows: StAR promoter reporter inhibitors, counter-screen for LRH-1 inverse agonist project, cell-based, luminescence, high throughput (AID 651611; in the data active means inhibition above about 28%). The settings on record: StAR promoter luciferase reporter counterscreen, at 3.6 µM, hits give high values. (A counterscreen serves to expose hits that act by an unwanted route or on another target.)
Assay [2] has as its target Nuclear receptor subfamily 5 group A member 2 (Homo sapiens) (UniProt O00482). Description: NR5A2 activity suppression in reporter cells – cell-based, luminescence, confirmation (AID 651613).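 Further: HEK293T cells co-transfected with LRH-1 and StAR promoter luciferase reporter; 0% = vehicle wells and 100% = parental cells lacking receptor.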 Conditions: cell-based LRH-1 luciferase reporter, inverse agonism; at 3.6 µM; hits give high values.
In assay [3] the target is Steroidogenic factor 1 (Homo sapiens) (UniProt Q13285). Description: inverse agonism at SF1 nuclear receptor – cell-based, luminescence, high throughput, counter-screen for LRH-1 inverse agonist project (AID 651614; in the data active means inhibition above about 44%;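 further: cells cotransfected with StAR promoter reporter and SF1 expression vector; 0% = vehicle on cells with receptor and 100% = vehicle on cells lacking receptor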). Conditions: cell-based SF1 luciferase reporter, at 3.6 µM, hits give high values.
Chain of Steroidogenic factor 1 (Homo sapiens) (Q13285 whole entry, looked up, the tested form may be a part): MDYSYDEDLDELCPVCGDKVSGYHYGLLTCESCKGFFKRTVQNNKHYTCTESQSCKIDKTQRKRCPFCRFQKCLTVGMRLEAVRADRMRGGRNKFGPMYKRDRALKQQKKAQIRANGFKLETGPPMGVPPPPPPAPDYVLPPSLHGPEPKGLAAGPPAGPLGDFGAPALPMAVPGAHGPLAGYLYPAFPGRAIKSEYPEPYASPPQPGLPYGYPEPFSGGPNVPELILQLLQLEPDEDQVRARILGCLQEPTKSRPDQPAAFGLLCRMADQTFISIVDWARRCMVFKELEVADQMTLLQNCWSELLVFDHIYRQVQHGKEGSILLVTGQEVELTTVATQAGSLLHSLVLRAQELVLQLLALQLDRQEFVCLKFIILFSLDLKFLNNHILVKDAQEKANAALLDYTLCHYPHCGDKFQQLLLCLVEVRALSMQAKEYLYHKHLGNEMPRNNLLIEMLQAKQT
The nature of assay [4]: compounds suppressing VP16-driven luciferase signal – cell-based, luminescence, high throughput, counter-screen for LRH-1 inverse agonist project (AID 651615; in the data active means inhibition above about 33%). The settings on record: Gal4-VP16 luciferase reporter cells, at 3.6 µM, hits give high values.

Chain of Nuclear receptor subfamily 5 group A member 2 (Homo sapiens) (O00482 whole entry, looked up): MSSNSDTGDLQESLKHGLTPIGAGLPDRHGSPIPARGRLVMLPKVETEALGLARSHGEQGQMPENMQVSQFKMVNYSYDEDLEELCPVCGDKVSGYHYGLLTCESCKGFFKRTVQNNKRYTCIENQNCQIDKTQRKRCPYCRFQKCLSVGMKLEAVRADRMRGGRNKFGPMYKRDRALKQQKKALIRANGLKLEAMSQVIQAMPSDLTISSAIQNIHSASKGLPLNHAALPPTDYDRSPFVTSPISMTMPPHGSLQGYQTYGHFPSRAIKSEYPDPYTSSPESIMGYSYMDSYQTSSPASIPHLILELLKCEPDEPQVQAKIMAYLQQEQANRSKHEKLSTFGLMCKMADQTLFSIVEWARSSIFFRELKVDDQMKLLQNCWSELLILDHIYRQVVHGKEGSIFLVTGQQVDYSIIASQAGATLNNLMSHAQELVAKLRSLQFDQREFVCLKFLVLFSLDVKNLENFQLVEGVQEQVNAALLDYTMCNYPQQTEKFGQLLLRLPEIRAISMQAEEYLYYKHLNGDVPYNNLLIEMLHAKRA

Take `CCOC(=O)C1CCN(Cc2cc(Cl)c3ccccc3c2O)CC1`: the inhibition in assay [1] is 1.44%; in assay [2], 10.1%; in assay [3], 32.9%; in assay [4], 2.83%.

Regarding `Cc1ccc(-c2cc(NC=O)c3ncc(-c4cnn(C)c4)n3c2)cc1`, the inhibition in assay [1] was 50.1% (active); in assay [2], 52% (active); in assay [3], 64.3% (active); in assay [4], -13.8%.

Take `CCCCCCCn1ccc(=N)cc1`: the inhibition in assay [1] is 44.1% (active); in assay [2], 86.7% (active); in assay [3], 77.7% (active); in assay [4], 67.9% (active).

As for `Cc1cc(C(=O)CSc2nnnn2C)c(C)n1CCc1ccc(F)cc1`, the inhibition in assay [1] was 5.26%; in assay [2], 49.4% (active); in assay [3], 48% (active); in assay [4] it was -3.7%.

Turning to `CCN(CC)C1=CC(=O)OC12CCCCC2`, the inhibition in assay [1] was 2.42%; in assay [2], 51.2% (active); in assay [3], 48.7% (active); in assay [4], -9.57%.

Turning to `Cc1ccc(NC(=O)COC(=O)CCC2CCCC2)c(Br)c1`, the inhibition was 5.75% in assay [1], 40.9% in assay [2], 46.2% (active) in assay [3] and -5.49% in assay [4].

Consider `CCN(CC)c1nc(-c2ccccn2)nc(-c2ccccc2)c1C#N`, for which the inhibition in assay [1] was 11.5%; in assay [2], 53.4% (active); in assay [3], 55.7% (active); in assay [4], 13.6%.

Consider `CCOc1ccc(NC(=O)COC(=O)CC2CCCCC2)cc1`, for which the inhibition in assay [1] is 9.8%; in assay [2] it was 44.4% (active); in assay [3] it was 44.8% (active); in assay [4], -6.37%.

Regarding `Cc1ccccc1C(=O)O/N=C/c1c(N2CCOCC2)n(C)c2ccccc12`, the inhibition is 76.4% (active) in assay [1], 84.3% (active) in assay [2], 91.4% (active) in assay [3] and 58.8% (active) in assay [4].

Turning to `Cc1ccc2cccc(OCC(=O)NCCC3=CCCCC3)c2n1`, the inhibition was 8.76% in assay [1], 61.1% (active) in assay [2], 58.1% (active) in assay [3] and -3.55% in assay [4].

Consider `COCCSc1ccccc1C(=O)NCc1ccc2c(c1)OCO2`, for which the inhibition in assay [1] was 6.49%; in assay [2], 39.5%; in assay [3], 48.9% (active); in assay [4], 2.27%.

In the case of `COc1ccc(CCNC(=O)CSc2nc3[nH]ncc3c(=O)n2-c2ccc(C)c(Cl)c2)cc1OC`, the inhibition was 13.2% in assay [1], 61.3% (active) in assay [2], 56.5% (active) in assay [3] and -6.41% in assay [4].

As for `CCN(CC)C(=O)CSc1nc2ccc(NC(=O)CSc3nccn3C)cc2s1`, the inhibition in assay [1] is -37.7%; in assay [2], 0.81%; in assay [3] it was 7.59%; in assay [4], -9.75%.

With `Cc1c(Cl)cccc1NC(=O)CSc1nc2ncc(Cl)cc2[nH]1`, the inhibition in assay [1] was 18.2%; in assay [2], 69% (active); in assay [3], 58% (active); in assay [4], 1.96%.

As to `NC(=S)N/N=C/c1ccc(-n2nncc2-c2ccc(Cl)cc2)cc1`, the inhibition is 12% in assay [1], 51.6% (active) in assay [2], 56.4% (active) in assay [3] and 6.68% in assay [4].

With `Cc1c(OCC(=O)NCCCN2CCOCC2)ccc2c(-c3ccccc3)cc(=O)oc12`, the inhibition in assay [1] was 2.78%; in assay [2], 37.8%; in assay [3], 36.5%; in assay [4], 5.76%.

For the molecule `O=C(CSc1nccc(=O)[nH]1)Nc1ccc(N2CCOCC2)cc1`, the inhibition in assay [1] is 4.42%; in assay [2], 61.3% (active); in assay [3], 47.8% (active); in assay [4] it was -3.99%.

Turning to `Cc1nnc(SCC(=O)Nc2ccc(Br)cc2)n(N)c1=O`, the inhibition in assay [1] is 6.5%; in assay [2] it was 44.3% (active); in assay [3], 32.1%; in assay [4], -5.1%.

As for `Nc1ccc(Br)c2cccnc12`, the inhibition in assay [1] is 3.69%; in assay [2], 26.2%; in assay [3], 24.8%; in assay [4] it was -9.28%.

With `CCOC(=O)c1ccc(N=Cc2cnc(N)nc2N)cc1`, the inhibition in assay [1] is -7.89%; in assay [2], -2.86%; in assay [3], 7.7%; in assay [4], 3.32%.

For `Nc1ccc(Oc2ccc(Cl)cc2)cc1`, the inhibition was 1.47% in assay [1], 35.2% in assay [2], 31% in assay [3] and -7.96% in assay [4].

As to `COc1ccc(C2=Nn3c(nnc3-c3ccccc3OC)SC2)cc1OCC1CC1`, the inhibition was 49.1% (active) in assay [1], 60.4% (active) in assay [2], 62.8% (active) in assay [3] and 24.6% in assay [4].

As for `Cc1nnc(SCC(=O)Nc2sc3c(c2C(N)=O)CCCC3)[nH]c1=O`, the inhibition is 10.4% in assay [1], 46.6% (active) in assay [2], 29.9% in assay [3] and -3.51% in assay [4].

For `CCc1c(O)nc(SCC(=O)Nc2ccc(OC)cc2)n(C2CCCCC2)c1=O`, the inhibition in assay [1] is 13.3%; in assay [2], 55.5% (active); in assay [3], 51.4% (active); in assay [4], 5.01%.

As to `Cc1cc(=O)oc2cc(OCC(=O)N3CCN(C(=O)C4COc5ccccc5O4)CC3)ccc12` (stereo not given), the inhibition in assay [1] was 21.1%; in assay [2], 49% (active); in assay [3], 42.1%; in assay [4], -11%.

Values taken from PubChem BioAssay.
